Data from PubChem BioAssay AID434994 (NMMLSC, 2010).
This is one part of the list. A number with no mark means an inactive call.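 Rule for the calls: active = superoxide signal below 65% of the plate average of sample wells; inactive = the rest.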

Assay: superoxide lowering in aged yeast cells, confirmation, cherry picked compounds (AID 434994);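 note: cells aged with compound for 7 days at 30 degrees C before staining; 100% equals mean DHE fluorescence of all compound wells on the plate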
Details: S. cerevisiae aging, superoxide DHE fluorescence; at 10 µM; hits give low values

SMILES	superoxide response (% of plate) [%]
CN1CCN(C(=S)SCC(=O)Nc2ccc(Cl)cc2C(=O)c2ccccc2)CC1	111
C[C@]12CCC3C(CC[C@H]4C[C@@H](O)CC[C@]34C)C1C[C@@H](O)[C@H]2O (some centres not stated)	90.6
